Assay outcomes: PubChem, National Center for Advancing Translational Sciences (NCATS)
Rows were chosen to be rich in hits. Some 6.2% of all compounds tested hit in one or more screens of this group.
MARV entry inh: inhibitors of Marburg virus binding or cell entry. Potency, µM (highest dose often 37.8 µM), usual class: inhibitors. 300,000 tested, 1.8% active. Marburg virus pseudotyped entry inhibition, cell reporter; calls by dose curve; tested in HEK293 cells
FMDV antiviral: antivirals against foot and mouth disease virus. AID 1159524. 410,000 tested, 1.2% active. Potency, µM (highest dose often 57.9 µM), hits mostly inhibitors. FMDV antiviral cell-based qHTS; calls by dose curve; tested in HEK293T cells; further: read-out not given here; nearly all actives have a fitted effect of over 45% in size
HCMV antiviral: blocks human cytomegalovirus replication | HFF cells, HCMV-luciferase reporter, 72 h; active compounds read low | activity change, negative = inhibition, % at 57.5 µM | 410,000 tested, 4.5% active; in the data active means activity change below about -60%; inconclusive means no clear call, values can overlap the other calls; inactive means above about -39%
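Inhibition of viral replication was scored as loss of reporter luminescence in HFFs infected with HCMV-luciferase (MOI 1 PFU/cell) for 72 h; compounds tested at 2 doses, normalized to buffer and Salinomycin controls.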
Lassa entry inh: Lassa virus entry inhibition; Lassa virus pseudotype entry inhibition, cell reporter; Potency, µM (series often up to 37.9 µM), most hits filed as inhibitors; 300,000 tested, 1.2% active; AID 540256; calls by dose curve; tested in HEK293 cells; further: nearly all actives have a fitted effect of over 50% in size
A number is an active result; i = inactive; ? = inconclusive; nt = not tested or not shown; ! = a repeat was not active.

SMILES | MARV entry inh | FMDV antiviral | HCMV antiviral | Lassa entry inh
COc1ccc(CN(C)Cc2nc(Cc3ccccc3Cl)no2)cc1OC | ? | i | i | ?
N/C(=N\OC(=O)c1ccc(Cl)cc1Cl)c1ccccn1 | 3.7µM | i | -61 | 5.2µM
Cc1cc(C(=O)CSc2nc3ccccc3o2)c(C)n1C1CC1 | ? | i | i | ?
COc1ccc(C(=O)NC(C)c2nc3ccccc3n2C)cc1OC (centres undefined) | i | i | i | i
Cc1nc2ccccn2c(=O)c1CCN1CCC(C(=O)c2ccc(F)cc2)CC1 | 6.31µM! | i | i | i
CC(C)NC(=O)CC1OC(=O)c2ccccc21 (centres undefined) | i | i | i | i
O=C(CSc1nc2c([nH]c3ccccc32)c(=O)n1-c1ccccc1)Nc1ccc2c(c1)OCCO2 | nt | i | i | i
COc1ccc(CCNC(=S)Nc2cc(C)ccc2C)cc1 | i | i | ? | i
CSc1ccc(C2=CC(=O)C[C@H](c3ccc4c(c3)OCO4)C2)cc1 | nt | i | -64.3 | nt
CCOC(=O)c1ccccc1NC(=O)CN1CCC(n2nnc3cc(C(F)(F)F)ccc32)CC1 | i | ? | i | i
C/C(=N\NC(N)=O)C1(C)CCCCC1 | i | i | i | i
Cc1cc(C(=O)NC2CCCc3c2cnn3-c2cccc(C)c2C)no1 (centres undefined) | ? | i | -97 | ?
Cc1ccc(OCc2ccc(-c3ccccc3)cc2)c([N+](=O)[O-])n1 | i | i | -83 | i
CCOc1ccc(OCCCC(=O)Nc2cc(S(=O)(=O)N3CCOCC3)ccc2N2CCOCC2)cc1 | nt | i | -90 | nt
COc1ccc(-c2[nH]c(-c3ccccc3)nc2SCC(=O)NCc2ccco2)cc1OC | i | i | i | nt
COc1cccc(C(=O)N2c3cc(C)ccc3C(C)(c3ccccc3)CC2(C)C)c1 (centres undefined) | nt | ? | i | ?
COc1cccc(N2C(=O)NC(=O)/C(=C/c3ccc4c5c(cccc35)CC4)C2=O)c1 | nt | nt | -101 | nt
C=CCOc1c(Cl)cc(CNCCCN2CCOCC2)cc1OC | 10µM | i | i | i
N#Cc1ccc(NC(=O)CCc2ccc(S(=O)(=O)N3CCOCC3)cc2)cc1 | i | 28µM | i | i
CCN1CCS/C1=C/C=C/C1=[N+](CC)CCS1 | 2.5µM | ? | nt | ?
CCOC(=O)C(CC)n1nc(C)c2c(C)n(-c3ccc(C)cc3)nc2c1=O (centres undefined) | i | i | ? | i
O=c1cc(CO)occ1OCc1c(F)cccc1Cl | i | i | i | i
CN(C)/C=C/C(=O)c1ccc([N+](=O)[O-])c(CS(=O)(=O)c2ccccc2)c1 | i | i | -98 | i
Cc1nn(-c2ccccc2)c(N)c1C(c1ccccc1)c1c(C)nn(-c2ccccc2)c1N | i | i | i | i
CCS(=O)(=O)c1c([N+](=O)[O-])ncn1C | i | ? | i | i
SMILES | MARV entry inh | FMDV antiviral | HCMV antiviral | Lassa entry inh
CC(=O)NC1=NN(C(C)=O)C2(S1)C(=O)N(C(C)=O)c1ccc(C)cc12 (centres undefined) | i | i | i | i
CCOc1ccc(NCc2cccn2-c2nnc(N3CCC(C(=O)NCCCN4CCCCC4C)CC3)s2)cc1 (centres undefined) | nt | i | -66 | nt
O=C(Nc1ccc(O)cc1)c1cc(S(=O)(=O)N2CCCC2)ccc1Cl | ? | ? | -97 | i
CCOC(=O)c1nc(Nc2cc(Cl)ccc2OC)c2ccccc2n1 | nt | i | -69.8 | nt
CC(C)(C)NC(=O)C(=O)N/N=C/c1ccc(F)cc1 | ? | i | i | i
Cc1csc2c(N3CCN(C(=O)Nc4ccc(Cl)c(Cl)c4)CC3)ncnc12 | i | ? | i | i
COc1ccc(CCNc2nc(C)nc3c2oc2ccccc23)cc1OC | 13µM | 18µM | -67 | 13µM
COC(=O)[C@@]12CCCCN1[C@H](c1ccc(-c3cc(C(C)=O)cs3)c(OC)c1)[C@H]1C(=O)N(C)C(=O)[C@H]12 | nt | i | i | nt
O=C(NNc1ncccc1-n1cccc1)c1ccc(Cl)cc1 | i | i | i | i
CN(C)c1ccc(NC(=O)CN2CCC(O)(c3ccccc3)CC2)cc1 | i | i | i | i
COc1ccc(C(=O)N(C)Cc2ccccc2F)cc1S(=O)(=O)N1CCCC1 | nt | i | i | nt
CCC(CC)C(=O)N(C)c1c(C)nc2c(OCCOc3ccccc3)cccn12 | nt | ? | i | nt
CCOc1ccc2nc(NC(=O)CN3CCC(n4nnc5cc(F)ccc54)CC3)sc2c1 | ? | ? | -68 | ?
CC(=O)Oc1ccc(/C=N/NC(=O)C2CCCN2S(=O)(=O)c2ccc(Cl)cc2)cc1 (centres undefined) | i | i | i | i
O=S(=O)(CC(CN1CCCC1)N1CCCC1)c1ccc2ccccc2c1 (centres undefined) | 18µM | i | -102 | 10µM
CCOc1ccc(CN2C(=O)c3ccccc3Sc3ccc(C(=O)NCCCN4CCOCC4)cc32)cc1 | ? | i | i | ?
CCC1C(c2cc(OC)c(OC)c(OC)c2)c2cc3c(cc2OC1N1CCCC1)OCO3 (centres undefined) | ? | i | i | 8.91µM
COc1ccc(CCC(=O)N2CCN(c3cccc(C)c3C)CC2)cc1 | i | i | -80 | nt
CC1=C(C(=O)NC2CCCc3c2cnn3-c2cccc(C)c2C)OCCO1 (centres undefined) | ? | ? | -79 | ?
